This is a sample that favours compounds with a hit; in the whole collection about 10% have one here.
G9a inh = inhibitors of human histone lysine methyltransferase G9a; G9a H3K9 monomethylation, AlphaScreen, 2 h; Potency, µM (top dose mostly 102 µM), without a hit: at the highest dose activity, negative = inhibition, usual class: inhibitors; actives 8.8% (n = 350,000); AID 504332; note: potency is the fitted concentration of half-maximal effect; nearly all actives have a fitted effect of over 75% in size
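G9a (20 nM) preincubated 15 min RT with compounds, then 500 nM biotinylated H3K9 peptide and 20 uM SAM added; 2 h RT reaction. Monomethyl-H3K9 product detected by AlphaScreen with anti-H3K9me1 antibody, streptavidin donor and anti-rabbit IgG acceptor beads.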
Mm-Cpn inhibitor = inhibitors of Methanococcus maripaludis chaperonin TRiC (MmCpn); Potency, µM (titrated, usually from 76.9 µM), for inactives: at the highest dose activity, negative = inhibition, usual class: inhibitors; actives 0.031% (n = 330,000); purified Mm-Cpn ATPase, ADP Transcreener TR-FRET; note: potency is the fitted concentration of half-maximal effect; nearly all actives have a fitted effect of over 80% in size
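ATPase turnover read by TR-FRET ADP competition (Eu cryptate antibody/ADP-d2, 665/590 nm): 10uM ATP final, 25nM Mm-CPN final, 30 min 37degC after 10-min compound preincubation, pH 7.4 Tris/KCl/MgCl2/DTT buffer.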
VDR inhibitor = blocks the human vitamin D receptor; P11473; VDR-SRC2-3 peptide fluorescence polarization, 2 h; Potency, µM, for the others: max response, negative = inhibition, usual class: inhibitors; actives 0.93% (n = 400,000); note: potency is the fitted concentration of half-maximal effect
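The screen uses fluorescence polarization to detect compounds that interfere with recruitment of the SRC2-3 coactivator peptide to VDR; plates are read after 2 h at room temperature.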
CCT chaperon mod = modulators of cytosolic chaperonin (CCT/TRiC) activity; actives 0.3% (n = 360,000); activity change, % (concentration not given with the values), hits read low; purified chaperonin ATPase assay, HTRF ADP detection, 30 min; AID 651819; in the data active = activity change below about -30%
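We incubate TRiC, 40 or 20 nM final, with library compounds at 76 uM and 10 uM ATP for 30 min at 37 °C. ADP formed is detected with Transcreener HTRF reagents after 30 min at room temperature.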
Sfp inh = blocks B. subtilis Sfp PPTase activity | actives 3.5% (n = 310,000) | Biochemical Sfp PPTase activity, qHTS | Potency, µM, for inactives: largest response in the series, negative = inhibition, actives largely listed as inhibitors;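 note: the enzyme is Sfp with the accession as filed and its product quenches rhodamine fluorescence; potency is the fitted concentration of half-maximal effect; 0% = enzyme reaction without inhibitor and -100% = no enzyme wells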
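Compounds were incubated with enzyme (final 15 nM) for 15 min at room temperature before substrate addition started the reaction. Fluorescence at 525 nm excitation, 598 nm emission was recorded immediately and after 30 minutes.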
PLK1 PBD block = inhibitors of human PLK1 polo-box domain binding; P53350; Plk1 PBD binding of FITC phosphopeptide, fluorescence polarization; Potency, µM, without a hit: max response, negative = inhibition, hits mostly inhibitors; actives 2.8% (n = 360,000); AID 720504; note: potency is the fitted concentration of half-maximal effect; series mostly up to about 57 µM; nearly all actives have a fitted effect of over 65% in size
Target sequence (P53350 whole entry, looked up, the tested form may be a part): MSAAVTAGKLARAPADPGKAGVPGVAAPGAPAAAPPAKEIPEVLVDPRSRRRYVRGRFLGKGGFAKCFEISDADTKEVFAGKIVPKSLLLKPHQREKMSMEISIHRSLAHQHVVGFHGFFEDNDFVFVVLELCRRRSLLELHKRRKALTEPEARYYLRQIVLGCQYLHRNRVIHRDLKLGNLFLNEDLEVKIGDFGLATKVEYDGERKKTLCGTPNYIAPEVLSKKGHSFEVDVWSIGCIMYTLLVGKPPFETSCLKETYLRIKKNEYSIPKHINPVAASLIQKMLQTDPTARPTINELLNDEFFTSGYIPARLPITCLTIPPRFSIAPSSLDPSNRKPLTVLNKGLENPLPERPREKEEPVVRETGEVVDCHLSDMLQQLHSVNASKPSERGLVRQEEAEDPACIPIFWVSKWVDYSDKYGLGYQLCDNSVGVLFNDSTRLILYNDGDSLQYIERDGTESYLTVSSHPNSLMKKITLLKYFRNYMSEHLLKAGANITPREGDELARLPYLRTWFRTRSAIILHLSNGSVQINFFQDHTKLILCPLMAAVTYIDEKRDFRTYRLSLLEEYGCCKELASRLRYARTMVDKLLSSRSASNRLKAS
The depositor's hits bear a star; ? = inconclusive; · = no result shown; [ ] = remark or other dose. Unless noted, calls come from the whole dose curve; as a rule, active = well fitted curve in the direction sought with a large enough effect; inconclusive = small, poorly fitted or top-dose-only effect, or another doubt; inactive = no such curve, though single readings can be large; an effect the other way counts as inactive or inconclusive. Unless noted, % is set by controls: 0 for no effect and ±100 for the full control effect.

SMILES	G9a inh	Mm-Cpn inhibitor	VDR inhibitor	CCT chaperon mod	Sfp inh	PLK1 PBD block
Cc1cc(Cl)c2ccc3ccccc3c2n1	25µM*	2%	-6%	-1	2%	-12%
Cc1onc(-c2ccccc2Cl)c1C(=O)O/N=C(\N)c1ccc([N+](=O)[O-])o1	35µM*	3%	-11%	0	2%	-5%
Cc1cc(C)cc(-n2c(SCC(=O)NC3CCCCC3)nc3c([nH]c4ccccc43)c2=O)c1	-3%[59 µM]	·	2%	·	·	·
O=C(NCCN1CCOCC1)C1CCN(Cc2ccccc2O)CC1	22µM*	-1%	-1%	4	-10%	4%
CSc1cccc(NC(=S)N(CCCN2CCCC2)Cc2cccn2Cc2ccc(Cl)cc2)c1	35µM*	0%	5%	1	79µM*	-16%
COC(=O)c1nnc(C(=O)N(C)Cc2ccccc2)c2[nH]c3ccccc3c12	·	·	-7%	·	5%	·
Clc1ccc(OCc2nn3c(C4CCCCC4)nnc3s2)cc1	8.9µM*	2%	?	-1	20µM*	21µM*
Cc1nc(N)sc1N=Nc1ccc(F)cc1	45µM*	2%	29%	-1	-28%	-3%
CCOC(=O)N1CCN(C(=O)CNC(=O)c2nn(-c3ccc(OC)cc3OC)c(=O)c3ccccc23)CC1	45µM*	0%	1%	0	31%	5%
CCCN(CCO)C1CCN(CCc2ccccc2)CC1	50µM*	-13%	19%	3	6%	2%
COc1cccc(N2CC(NC(=O)C3CC3)CC2=O)c1 (stereo unspecified)	-3%[59 µM]	·	8%	·	·	·
COc1cccc2c1C(=O)c1c(O)c3c(c(O)c1C2=O)C[C@@](O)(C(=O)CO)C[C@@H]3O[C@H]1C[C@H](N)[C@@H](O)[C@H](C)O1	·	·	-9%	-1	·	?
O=C(Nc1nccs1)c1cccc(N2C(=O)c3cccc4c([N+](=O)[O-])ccc(c34)C2=O)c1	-2%	15%	5%	0	-22%	-9%
Cc1cccc(/C=N/NC(=O)Cn2nccc2C)n1	7%	-2%	11%	-1	50µM*	-3%
CC(C)C[C@@H](CC(=O)N[C@@H](CCCN)CC(=O)N[C@@H]1CCCC[C@H]1C(=O)N[C@H](CC(=O)N[C@@H](CCC(=O)O)CC(=O)O)Cc1c[nH]c2ccccc12)NC(=O)[C@@H]1CNCC[C@H]1N	·	·	0%	·	-9%	·
c1ccc(-c2nc3nonc3nc2-c2ccccc2)cc1	14µM*	1%	-5%	-2	-7%	-1%
COc1ccc2nc(NC(=O)CSc3nnc(C)s3)sc2c1	4%	1%	3%	-3	2%	2%
CCc1ccc(-c2nn(CC(=O)NCc3ccccc3)c3c2cnc2ccc(F)cc23)cc1	6%[59 µM]	·	13%	·	·	·
CCOC(=O)c1c(NC(=O)COc2ccc(C)cc2C(C)(C)C)sc2c1CCC(C)C2 (stereo unspecified)	11%[59 µM]	·	1%	·	·	·
CCC1=[N+](C)CCn2c(C)ccc21	1.8µM*	0%	11%	-1	8%	-5%
CCOc1ccccc1NC(=O)NCc1ccccc1F	0%	0%	1%	-6	19%	-5%
O=C(Cn1nc(-c2ccccc2)c2c(c1=O)CCCC2)Nc1ccc(F)c(Cl)c1	11%[59 µM]	·	9%	·	·	·
Cn1nnc2c(N3CCN(c4cccc(Cl)c4)CC3)ncnc21	4%[59 µM]	·	11%	·	·	·
Cc1nnc(NC(=O)CSc2ccc(-c3ccccn3)nn2)s1	2.8µM*	-1%	·	·	?	·
CC(=O)OCC1OC(n2ccc3ccccc32)C(OC(C)=O)C(OC(C)=O)C1OC(C)=O (stereo unspecified)	?	-1%	-3%	-2	14%	27µM*
SMILES	G9a inh	Mm-Cpn inhibitor	VDR inhibitor	CCT chaperon mod	Sfp inh	PLK1 PBD block
Cc1nnc(NN)n(N)c1=O	·	-3%	-8%	0	10µM*	-4%
CCn1c(SCC(=O)Nc2ccccc2N2CCOCC2)nnc1-c1ccccc1	-5%[12.7 µM]	0%	-5%	-1	5%	-13%
Cc1ccccc1OCCNc1cc(N2CC(C)NC(C)C2)ccc1[N+](=O)[O-] (stereo unspecified)	40µM*	-2%	-9%	-1	-16%	-3%
CC(Oc1ccccc1)C(=O)Nc1ccc(S(=O)(=O)N2CCN(C)CC2)cc1 (stereo unspecified)	?	2%	-25%	-1	·	-6%
COCc1n[nH]c(=S)n1-c1ccccc1	40µM*	-1%	6%	-2	-20%	-13%
CN1CCc2c(sc3nc(NN)n(-c4ccc(Cl)cc4)c(=O)c23)C1	45µM*	2%	-9%	0	-18%	-16%
CCOC(=O)CNC(=O)N1[C@H](c2cccs2)[C@@H](C)C(=O)[C@@H](C)[C@@H]1c1cccs1	1%[59 µM]	·	9%	·	·	·
COc1ccc(C=CC(=O)c2cc(O)ccc2O)cc1	·	·	?	-1	·	-2%
CCOC(=O)C1CCCN(C(=O)Cc2ccc(Cl)cc2)C1 (stereo unspecified)	2%[59 µM]	-1%	-15%	-4	7%	-10%
O=C(O)c1cccc(-n2cccc2/C=C2\SC(=O)N(Cc3ccccc3F)C2=O)c1	8.9µM*	1%	-4%	1	-8%	?
CC1=C(C(=O)NCc2ccccc2C)C2(CCCCCC2)OC1=O	2%[59 µM]	·	-2%	·	·	·
CCS(=O)(=O)c1c(Nc2ccc(F)c(Cl)c2)sc(C(=O)c2ccccc2)c1N	-42%[59 µM]	·	-11%	·	·	·
COCCCNC(=O)C1CCN(c2cc(C)nc3c(-c4ccc(OC)c(OC)c4)c(C)nn23)CC1	-34%[59 µM]	·	0%	·	·	·
CC1=NN(c2ccccc2)C(=O)/C1=C/c1ccc[nH]1	22µM*	-2%	6%	-1	7%	-7%
Cc1ccc(-c2nc(NC(=O)CSc3ncn[nH]3)ns2)cc1	-3%	-13%	14µM*	0	22%	7.5µM*
Nc1nc(CN2CCCCCC2)nc(Nc2ccc(F)cc2)n1	10µM*	0%	5%	0	-20%	?
CCOC(=O)c1ccc(NC(=O)CCc2c(C)nc3cc(-c4ccc(OC)cc4OC)nn3c2C)cc1	5%[59 µM]	·	-8%	·	·	·
COc1cc(/C=N/N2CCN(C3c4ccccc4-c4ccccc43)CC2)cc(OC)c1OC	50µM*	0%	5%	1	?	-5%
Cc1c(CC(=O)O)c(=O)oc2c(C)c3occ(-c4ccc(Br)cc4)c3cc12	-16%	-3%	?	-1	-17%	30µM*
CCc1nnc(NC(=O)CSc2ccc(-c3ccc(F)cc3)nn2)s1	45µM*	1%	·	·	-11%	·
